# In PubChem BioAssay (EPA / NIEHS):
# Where “and” joins values, the source holds several entries; their conditions need not be identical. Identical values can stand only once. Results filed as inconclusive are left out. Calls of active or inactive are those of the source. How the source made its calls, unless noted: active means hit-call score of the fitted dose curve at least 0.9, where 1 is the maximum; inconclusive means response in the unintended direction; inactive means score below 0.9.
# Target: Retinoic acid receptor alpha (Homo sapiens) (UniProt P10276)
# Sequence (P10276 whole entry, looked up): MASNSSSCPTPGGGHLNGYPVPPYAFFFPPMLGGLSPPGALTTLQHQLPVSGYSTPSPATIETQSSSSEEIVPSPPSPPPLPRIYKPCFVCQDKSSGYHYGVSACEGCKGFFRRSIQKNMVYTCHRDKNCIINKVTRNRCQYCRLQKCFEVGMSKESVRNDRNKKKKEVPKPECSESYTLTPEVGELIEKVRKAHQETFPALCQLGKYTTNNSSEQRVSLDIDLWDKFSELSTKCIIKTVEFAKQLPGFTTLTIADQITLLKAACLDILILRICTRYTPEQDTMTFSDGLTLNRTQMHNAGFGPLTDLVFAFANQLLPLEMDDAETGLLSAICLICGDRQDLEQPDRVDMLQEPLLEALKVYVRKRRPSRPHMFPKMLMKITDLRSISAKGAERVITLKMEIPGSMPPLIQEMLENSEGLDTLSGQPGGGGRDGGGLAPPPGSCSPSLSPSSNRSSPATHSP
# Experiment: ATG_RARa_TRANS: Attagene TRANS-FACTORIAL HepG2 Assay for human Retinoic Acid Receptor alpha (RARa) (AID 2283005)
# Details: not given
# Summary of the method: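 HepG2 transiently transfected with multiplex GAL4-UAS reporter units including a human RARa–GAL4 chimera; 24 h compound exposure. Reporter mRNA quantified by RT-PCR, 6-FAM labeling and capillary electrophoresis; gain of signal versus DMSO.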
row,SMILES,outcome
1,CCN(CC)C(=O)N(CC)CC,inactive
2,CCCCC1CCC(O)CC1 (stereo not drawn),inactive
3,CC1CCC(C(C)C)C(O)C1 (stereo not drawn),inactive
4,CS(=O)(=O)OCCCCOS(C)(=O)=O,inactive
5,COc1cc(C(C)C)ccc1C,inactive
6,CC(=O)c1c(C)c([N+](=O)[O-])c(C(C)(C)C)c([N+](=O)[O-])c1C,inactive
7,CCCCCCCC(=O)OCCCCCC,inactive
8,C=CC(C)C#N (stereo not drawn),inactive

# Read-out: not listed separately
# Experiment: BSK_3C_Proliferation: Cell Proliferation Assessment in the BioMAP Diversity Plus: 3C Assay (AID 2283006; active means hit-call score of the fitted dose curve at least 0.9, where 1 is the maximum; inactive means score below 0.9;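 on AC50: potency may reflect either rise or fall in cell number versus DMSO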)
# Details: primary human endothelial cells (HUVEC)
# Summary of the method: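 Proliferation of human vascular endothelial primary cells after 48 h dosing, quantified as SRB-stained protein at 560 nm relative to DMSO.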
SMILES,outcome,AC50
CCN(CC)C(=O)N(CC)CC,inactive,
Clc1cc(Cl)c(-c2c(Cl)c(Cl)cc(Cl)c2Cl)cc1Cl,,16.7 µM (active)
CCOC(=O)C(C#N)=C(c1ccccc1)c1ccccc1,,20 µM (active) and 8.88 µM (active)
CC1(C)C2=CCCC(C)(C)[C@]23CC[C@H]1C3,,31.7 µM (active)
CS(=O)(=O)OCCCCOS(C)(=O)=O,inactive,
CC(=O)c1c(C)c([N+](=O)[O-])c(C(C)(C)C)c([N+](=O)[O-])c1C,inactive,
CC1(C)CCC[C@]2(C)[C@H]3CCO[C@]3(C)CC[C@@H]12,,32.6 µM (active) and 33.6 µM (active)
O=C1OC[C@H](Cc2cccc(O)c2)[C@H]1Cc1cccc(O)c1,inactive,
CC(C)(N=C=O)c1cccc(C(C)(C)N=C=O)c1,inactive,

# Target: Peroxisome proliferator-activated receptor gamma (Homo sapiens) (UniProt P37231)
# Sequence (P37231 whole entry, looked up): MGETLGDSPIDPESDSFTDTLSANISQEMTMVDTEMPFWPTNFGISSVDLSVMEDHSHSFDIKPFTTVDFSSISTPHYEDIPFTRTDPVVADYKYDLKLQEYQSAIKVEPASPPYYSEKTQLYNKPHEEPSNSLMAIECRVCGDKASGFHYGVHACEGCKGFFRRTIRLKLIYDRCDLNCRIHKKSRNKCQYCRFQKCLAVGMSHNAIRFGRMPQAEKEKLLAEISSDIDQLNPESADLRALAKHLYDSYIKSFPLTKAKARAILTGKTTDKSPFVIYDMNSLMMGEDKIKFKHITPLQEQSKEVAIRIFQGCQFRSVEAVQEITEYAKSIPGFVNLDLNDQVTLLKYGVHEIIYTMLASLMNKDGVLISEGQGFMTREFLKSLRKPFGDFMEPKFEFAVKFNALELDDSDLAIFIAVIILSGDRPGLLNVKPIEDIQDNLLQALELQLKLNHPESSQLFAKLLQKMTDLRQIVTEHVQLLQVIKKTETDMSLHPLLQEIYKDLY
# Experiment: ATG_PPARg_TRANS: Attagene TRANS-FACTORIAL HepG2 Assay for human Peroxisome Proliferator-activated Receptor-gamma (PPARg) (AID 2283007)
# Details: not given
# Summary of the method: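 Gain-of-signal endpoint relative to DMSO, derived from reporter mRNA levels quantified by RT-PCR and capillary electrophoresis. Cells were HepG2 transiently expressing a chimeric NR-Gal4 construct with GAL4-UAS reporters, exposed to chemicals for 24 h.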
SMILES,outcome,AC50
Clc1cc(Cl)c(-c2c(Cl)c(Cl)cc(Cl)c2Cl)cc1Cl,inactive,
CCCCC1CCC(O)CC1 (stereo not drawn),inactive,
COc1ccc(CCC(C)=O)cc1,inactive,
CC1CCC(C(C)C)C(O)C1 (stereo not drawn),inactive,
CC1(C)C2=CCCC(C)(C)[C@]23CC[C@H]1C3,inactive,
CS(=O)(=O)OCCCCOS(C)(=O)=O,inactive,
CC(C)C[C@H](NC(=O)OCC1c2ccccc2-c2ccccc21)C(=O)O,,23.1 µM (active)
CCCCCCCCCC(C)C=O (stereo not drawn),,18.5 µM (active)
C[N+](C)(C)CCCCCC[N+](C)(C)C,inactive,
CC1(C)CCC[C@]2(C)[C@H]3CCO[C@]3(C)CC[C@@H]12,inactive,
C#CC(C)(O)CC(C)C (stereo not drawn),inactive,
O=C1OC[C@H](Cc2cccc(O)c2)[C@H]1Cc1cccc(O)c1,inactive,
CC1=C(Br)C(=O)C(Br)=C/C1=C(/c1ccccc1S(=O)(=O)O)c1cc(Br)c(O)c(Br)c1C,inactive,
C=C(C#N)C(=O)OCC,inactive,
C=CC(C)C#N (stereo not drawn),inactive,
CC(=O)O[C@@H]1CC2CCC1(C)C2(C)C (stereo partly drawn),inactive,
CCN(CCC#N)c1ccc(N=Nc2ccc([N+](=O)[O-])cc2)cc1,inactive,

# Target: Nuclear receptor subfamily 1 group I member 2 (Homo sapiens) (UniProt O75469)
# Sequence (O75469 whole entry, looked up): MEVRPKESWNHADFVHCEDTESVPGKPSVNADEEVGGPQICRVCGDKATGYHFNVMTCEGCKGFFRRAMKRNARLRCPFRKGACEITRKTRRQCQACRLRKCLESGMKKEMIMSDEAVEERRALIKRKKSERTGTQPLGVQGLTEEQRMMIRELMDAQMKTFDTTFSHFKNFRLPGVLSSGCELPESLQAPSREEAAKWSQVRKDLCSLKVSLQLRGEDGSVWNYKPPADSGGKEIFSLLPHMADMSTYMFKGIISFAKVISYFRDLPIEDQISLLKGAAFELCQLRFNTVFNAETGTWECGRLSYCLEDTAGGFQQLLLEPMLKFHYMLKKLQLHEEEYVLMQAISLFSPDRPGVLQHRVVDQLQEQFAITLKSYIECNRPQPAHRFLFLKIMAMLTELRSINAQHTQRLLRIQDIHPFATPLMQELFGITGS
# Experiment: ATG_PXR_TRANS: Attagene TRANS-FACTORIAL HepG2 Assay for human Pregnane X Receptor (PXR) (AID 2283008)
# Details: not given
# Summary of the method: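 Fluorescence intensity of FAM-labelled, HpaI-digested reporter amplicons, separated by capillary electrophoresis, quantifies induction. HepG2 cells with PXR-Gal4 trans-reporter system were exposed 24 h; DMSO defines baseline.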
SMILES,outcome,AC50
CC/C=C\CCOC(=O)CC,inactive,
CCN(CC)C(=O)N(CC)CC,inactive,
Clc1cc(Cl)c(-c2c(Cl)c(Cl)cc(Cl)c2Cl)cc1Cl,,4.6 µM (active)
CCOC(=O)C(C#N)=C(c1ccccc1)c1ccccc1,,1.24 µM (active)
CC(=O)CC(=O)Nc1ccc(C)cc1C,inactive,
CCCCC1CCC(O)CC1 (stereo not drawn),inactive,
COc1ccc(CCC(C)=O)cc1,inactive,
CC1CCC(C(C)C)C(O)C1 (stereo not drawn),inactive,
N#Cc1cscn1,inactive,
CC1(C)C2=CCCC(C)(C)[C@]23CC[C@H]1C3,,1.31 µM (active)
CC(C)C[C@H](NC(=O)OCC1c2ccccc2-c2ccccc21)C(=O)O,,12.5 µM (active)
O=C(O)CCCCCCCCCCCC(=O)O,inactive,
CCCCCCCCCC(C)C=O (stereo not drawn),inactive,
C[N+](C)(C)CCCCCC[N+](C)(C)C,inactive,
CC(=O)c1c(C)c([N+](=O)[O-])c(C(C)(C)C)c([N+](=O)[O-])c1C,,1.84 µM (active)
CCCCCCCC(=O)OCCCCCC,inactive,
CC1(C)CCC[C@]2(C)[C@H]3CCO[C@]3(C)CC[C@@H]12,,32.6 µM (active)
C=C(C)[C@@H]1CC=C(C)C(=O)C1,inactive,
C#CC(C)(O)CC(C)C (stereo not drawn),inactive,
O=C1OC[C@H](Cc2cccc(O)c2)[C@H]1Cc1cccc(O)c1,,7.35 µM (active)
CC1=C(Br)C(=O)C(Br)=C/C1=C(/c1ccccc1S(=O)(=O)O)c1cc(Br)c(O)c(Br)c1C,,29.6 µM (active)
C=C(C#N)C(=O)OCC,inactive,
CC(C)(N=C=O)c1cccc(C(C)(C)N=C=O)c1,,11.3 µM (active)
COS(=O)(=O)O,inactive,
CCOC(=O)CC(C)O (stereo not drawn),inactive,
C=CC(C)C#N (stereo not drawn),inactive,
CCCN(CCC)S(=O)(=O)c1ccc(C(=O)O)cc1,,18.7 µM (active)
CCN(CCC#N)c1ccc(N=Nc2ccc([N+](=O)[O-])cc2)cc1,inactive,

# Target: human Retinoic Acid Receptor gamma (RARg), RARG (gene 5916) (UniProt P13631)
# Sequence (P13631 whole entry, looked up): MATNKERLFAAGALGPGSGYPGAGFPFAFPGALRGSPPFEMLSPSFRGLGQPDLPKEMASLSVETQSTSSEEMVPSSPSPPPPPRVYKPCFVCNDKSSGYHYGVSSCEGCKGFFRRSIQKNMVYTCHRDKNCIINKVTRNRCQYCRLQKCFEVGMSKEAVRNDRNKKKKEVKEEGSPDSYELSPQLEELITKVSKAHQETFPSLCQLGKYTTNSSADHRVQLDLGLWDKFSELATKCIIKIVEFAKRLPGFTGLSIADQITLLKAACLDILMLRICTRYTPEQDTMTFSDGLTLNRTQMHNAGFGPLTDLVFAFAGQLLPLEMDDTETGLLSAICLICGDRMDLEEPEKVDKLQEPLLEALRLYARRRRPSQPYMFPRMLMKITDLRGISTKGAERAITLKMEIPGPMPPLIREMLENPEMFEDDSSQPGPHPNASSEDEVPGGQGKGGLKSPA
# Experiment: ATG_RARg_TRANS: Attagene TRANS-FACTORIAL HepG2 Assay for human Retinoic Acid Receptor gamma (RARg) (AID 2283009)
# Details: not given
# Summary of the method: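 HepG2, RARg-GAL4 TRANS system, 24 h exposure; reporter mRNA by RT-PCR + CE fluorescence; increase over DMSO.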
row,SMILES,outcome
1,CCN(CC)C(=O)N(CC)CC,inactive
2,CCCCC1CCC(O)CC1 (stereo not drawn),inactive
3,CC1CCC(C(C)C)C(O)C1 (stereo not drawn),inactive
4,CC1(C)C2=CCCC(C)(C)[C@]23CC[C@H]1C3,inactive
5,CCCCCCCCCC(C)C=O (stereo not drawn),inactive
6,COc1cc(C(C)C)ccc1C,inactive
7,CC(=O)c1c(C)c([N+](=O)[O-])c(C(C)(C)C)c([N+](=O)[O-])c1C,inactive
8,CCCCCCCC(=O)OCCCCCC,inactive
9,CC1(C)CCC[C@]2(C)[C@H]3CCO[C@]3(C)CC[C@@H]12,inactive
10,CCC(C)=O,inactive
11,C#CC(C)(O)CC(C)C (stereo not drawn),inactive
12,O=C1OC[C@H](Cc2cccc(O)c2)[C@H]1Cc1cccc(O)c1,inactive
13,CC1=C(Br)C(=O)C(Br)=C/C1=C(/c1ccccc1S(=O)(=O)O)c1cc(Br)c(O)c(Br)c1C,inactive
14,CCOC(=O)CC(C)O (stereo not drawn),inactive
15,C=CC(C)C#N (stereo not drawn),inactive
16,CC(=O)O[C@@H]1CC2CCC1(C)C2(C)C (stereo partly drawn),inactive
